SMN2 splice enh: enhancers of SMN2 splice variant expression. 210,000 compounds, 2.8% hits. HEK293 SMN2-luciferase splicing reporter, luminescence, 30-36 h. AID 1458. Potency, µM (highest dose often 46.1 µM), for the others: top-dose activity change, positive = activation, hits mostly activators; note: % of control where 0% means no effect; nearly all actives have a fitted effect of over 55% in size
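qHTS luciferase splicing reporter: luminescence rises when SMN2 exon 7 is included in transfected HEK293 cells. Compound exposure lasted 30-36 h at 37C, with 4.5 mM final sodium butyrate as control, followed by a ONE-Glo read.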
NPC1 prom act: activates the NPC1 promoter; Potency, µM (doses to about 9.22 µM), for the others: at the highest dose activation, hits mostly activators; Huh7 NPC1 promoter luciferase reporter, 24 h; 320,000 compounds, 2.4% hits; note: % of control where 0% means no effect; nearly all actives have a fitted effect of over 60% in size
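In 1536-well qHTS, Huh7 cells harboring an NPC1 promoter–luciferase construct received compound for 24 h; activation was quantified by luminescence following luciferase reagent addition.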
Rab9 prom act: Rab9 promoter activation. Huh7 Rab9 promoter-luciferase reporter, luminescence, 24 h. Potency, µM (doses to about 9.22 µM), for inactives: at the top dose activation, negative = inhibition, usual class: activators. 320,000 compounds, 2.8% hits. AID 485297; note: % of control where 0% means no effect; nearly all actives have a fitted effect of over 60% in size
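Steps: seed 1500 Huh7 Rab9-luc cells per well, rest 2 h at 37 °C; add compound in DMSO; incubate 24 h; add luciferase reagent, 10 min ambient; read luminescence.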
ELG1 DNA repair: ELG1-dependent DNA repair inhibition | HEK293T ELG1-luciferase reporter, luminescence, 16 h; DNA damage induced by 5-fluorouridine | Potency, µM (series often up to 46.1 µM), for inactives: at the highest dose activity change, negative = inhibition, usual class: inhibitors | 330,000 compounds, 2.3% hits; note: % is set by controls: 0 for no effect and ±100 for the full control effect; nearly all actives have a fitted effect of over 55% in size
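In this reporter screen, reduction of luminescence relative to DMSO vehicle indicated activity. Compounds and 5-fluorouridine were added together to 2,000 cells per well, incubated for 16 hr at 37 °C, then developed with ONE-Glo.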
FLuc counter: counter-screen for miR-21 project: firefly luciferase inhibitors or activators; P08659; purified FLuc, Km substrates, luminescence inhibition; Potency, µM (titrated, usually from 57.5 µM), for inactives: at the top dose activity change, negative = inhibition, hits mostly inhibitors; 360,000 compounds, 6.9% hits; AID 588342;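 note: plate controls were vehicle for no effect and reference inhibitor for full effect; nearly all actives have a fitted effect of over 55% in size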
Target sequence (P08659 whole entry, looked up): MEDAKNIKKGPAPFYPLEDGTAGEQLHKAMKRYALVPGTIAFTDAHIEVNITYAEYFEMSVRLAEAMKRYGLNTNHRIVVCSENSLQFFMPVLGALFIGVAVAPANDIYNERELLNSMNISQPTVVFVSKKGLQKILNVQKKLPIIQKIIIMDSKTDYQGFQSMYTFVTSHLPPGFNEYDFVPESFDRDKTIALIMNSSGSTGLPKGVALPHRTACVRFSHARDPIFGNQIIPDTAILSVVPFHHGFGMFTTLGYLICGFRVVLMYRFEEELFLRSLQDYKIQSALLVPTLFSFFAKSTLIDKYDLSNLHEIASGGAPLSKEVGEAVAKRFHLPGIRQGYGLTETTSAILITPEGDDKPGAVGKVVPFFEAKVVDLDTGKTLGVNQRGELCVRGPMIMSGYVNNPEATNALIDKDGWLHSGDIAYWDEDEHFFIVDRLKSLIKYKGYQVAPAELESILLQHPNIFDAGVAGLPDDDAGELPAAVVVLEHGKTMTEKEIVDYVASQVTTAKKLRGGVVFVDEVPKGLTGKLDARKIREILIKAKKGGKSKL
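Purified P. pyralis luciferase, 10 nM final, with Km-level 10 uM D-luciferin and 10 uM ATP in 50 mM Tris acetate pH 7.5, 10 mM Mg acetate, 0.01% Tween-20, 0.05% BSA; 6-point qHTS titration about 60 µM downward; luminescence read.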
ELG1 genotoxic: genotoxicity induction in ELG1-luciferase HEK293T cells; HEK293T ELG1-luciferase reporter, luminescence, 16 h; Potency, µM (highest dose often 46 µM), inactives show at the top dose activity change, positive = activation, hits mostly activators; 330,000 compounds, 1.3% hits; note: % of control where 0% means no effect; nearly all actives have a fitted effect of over 60% in size
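Step 1: seed 2,000 HEK293T ELG1-luciferase cells per well. Step 2: add compound or DMSO, incubate 16 hr at 37 °C. Step 3: ONE-Glo, 30 min at room temperature, read luminescence.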
* marks the source's active call; other numbers are inactive results; u = inconclusive; x = not tested or not shown; [ ] = remark or other dose. This is a sample that favours compounds with a hit; in the whole collection about 9.4% have one here. Calls come from the whole dose curve; as a rule, active = well fitted curve in the direction sought with a large enough effect; inconclusive = small, poorly fitted or top-dose-only effect, or another doubt; inactive = no such curve, though single readings can be large; an effect the other way counts as inactive or inconclusive. Potency is the fitted concentration of half-maximal effect.

SMILES | SMN2 splice enh | NPC1 prom act | Rab9 prom act | ELG1 DNA repair | FLuc counter | ELG1 genotoxic
O=C(N/N=C/c1ccc[nH]1)c1cccnc1 | -6% | -3% | 9% | 8% | -6% | 1%
Fc1cccc(CSc2ccc(-c3cccs3)nn2)c1 | x | x | x | x | 9.5µM* | x
COc1cc(OC)cc(C(=O)Nc2ccc(N3CCN(C(=O)c4cccs4)CC3)cc2)c1 | x | -29% | -4% | 15µM* | 3% | -14%
CCOc1ccc(CC(=O)NCCc2sc3nc(-c4ccc(F)cc4)nn3c2C)cc1 | x | x | x | x | -10% | x
O=C(Nc1ccc(N2CCCCC2)cc1)c1ccc(F)cc1 | 3.5µM* | 0.89µM* | 0.45µM* | u | 1.2µM* | 1.6µM*
c1ccc(-c2nnsc2Sc2ccccn2)cc1 | -11% | 15% | 23% | u | 17µM* | 4%
O=C(Nc1ccc2nc(SCCOc3ccccc3)sc2c1)c1cccs1 | x | x | x | x | 3% | x
COc1ccc(OC)c(NC(=O)c2c(NCc3ccc(C)o3)sc3c2CCC(C)C3)c1 (stereo not drawn) | x | x | x | x | -9% | x
Cc1ccc(SCc2nc3ccccc3n2CC(=O)Nc2c(C)cccc2C)cc1 | 6% | -2% | -1% | 5% | -1% | 0%
O=C(C1CCC(C(=O)N2CCc3ccccc32)CC1)N1CCc2ccccc21 (stereo not drawn) | -10% | -6% | -11% | -7% | 2% | -8%
Cc1ccc(NC(=O)c2ccc(F)c(S(=O)(=O)NCCc3ccccc3)c2)cc1F | x | x | x | x | -1% | x
COc1ccc(Nc2n[nH]c(C)c2[N+](=O)[O-])cc1 | 29% | 22% | 3.5µM* | u | u | u
Cc1cc(C)cc(NC(=O)c2cc(S(=O)(=O)N3CCCC3)ccc2F)c1 | x | x | x | x | -11% | x
CC(C)C(O)(C(C)C)C(C)C | -3%[9.22 µM] | x | x | x | x | x
CCCC[n+]1ccc(-c2nc3ccc([N+](=O)[O-])cc3[nH]2)cc1 | 11µM* | 22% | u | u | u | 9%
Cc1ccc(-n2c(C)cc(C(=O)COC(=O)c3ccc[nH]c3=O)c2C)cc1 | 2.5µM* | 0.32µM* | 0.4µM* | u | 2.7µM* | u
Cc1nc2nc(-c3ccccc3)cn2nc1C | 8.9µM* | x | x | x | 2.4µM* | x
Cc1ccsc1/C=C1\Oc2cc(OCC(=O)c3ccccc3)ccc2C1=O | -7% | 10% | 1% | -19% | 2.7µM* | 7%
CCN(CC)CCCNC(=O)c1ccc2nc(CCc3ccccc3)oc2c1 | x | x | x | x | -2% | x
COc1cccc(C(=O)NCCSc2ccc(F)cc2)c1 | 13µM* | u | u | u | 19µM* | 18%
O=C(CSc1nccc(=O)[nH]1)c1cc2ccccc2o1 | x | -4% | 4% | 0% | 15µM* | 10%
c1ccc2c(c1)CCCN2c1nc2ccccc2n2cnnc12 | 3% | 1% | 7% | u | 15µM* | 10%
CC1=C(C)CC(C(=O)NCC(=O)c2ccccc2)C(C(=O)O)C1 (stereo not drawn) | 17% | 4% | 22% | u | 15µM* | 16µM*
CCC1Oc2ccccc2N(CC(=O)NCCN2C(C)CCCC2C)C1=O (stereo not drawn) | 10µM* | -1% | -1% | 15% | 0% | -1%
CCN(CC)S(=O)(=O)c1ccc2c(c1)c(=O)c(C(=O)N1CCN(c3cccc(C)c3)C(C)C1)cn2C (stereo not drawn) | 6% | x | x | x | -3% | x
SMILES | SMN2 splice enh | NPC1 prom act | Rab9 prom act | ELG1 DNA repair | FLuc counter | ELG1 genotoxic
CS(=O)(=O)Nc1ccccc1C(=O)OCc1cc(=O)n2nc(C3CCCCC3)sc2n1 | x | x | x | x | -1% | x
O=C(Nc1cccc(C(=O)N2CCN(c3cccc(Cl)c3)CC2)c1)c1ccccc1 | -23% | 0% | 1% | u | -5% | -19%
COc1cccc(C2=CC(c3ccccc3F)n3c(nc4ccccc43)N2)c1 (stereo not drawn) | x | x | x | x | 12µM* | x
CC(C)Cc1nnc(NC(=O)c2ccc3c(=O)n4c(nc3c2)CCC4)s1 | x | -6% | -1% | -5% | -1% | 3%
CCOC(=O)c1ccc(NC(=O)CSc2nccn2-c2ccc(OCC)cc2)cc1 | -4% | x | x | x | -7% | x
C=CCn1c(SCC(=O)c2c(C)[nH]c3ccccc23)nnc1-c1ccncc1 | 7% | -4% | -12% | 16% | 0% | -3%
CC(C)c1ccc(/C=C/C(=O)CCC(=O)O)cc1 | 1.4µM* | 0.28µM* | 0.79µM* | u | 0.24µM* | u
Clc1ccc(Nc2nc(C3CC3)cs2)cc1 | 11µM* | 3.2µM* | 1.6µM* | u | 7.6µM* | 6.5µM*
CCOc1ccccc1CNC(=O)c1cnc2sc(N(CC)CC)nn2c1=O | x | x | x | x | -16% | x
O=C(NCc1ccccc1Cl)c1ccc2c(c1)N(Cc1ccccc1)C(=O)c1ccccc1S2 | x | x | x | x | 0% | x
CCCC(=O)Nc1nc(C)c(-c2csc(Nc3cc(OC)ccc3OC)n2)s1 | -33% | -15% | -4% | 5.2µM* | u | 2%
CCOC(=O)c1cccc(-c2ccc(C=O)o2)c1 | 13% | 13% | 18% | u | -18% | 10%
COc1ccc(C(=O)Nc2ccc(Cl)c(Cl)c2)c(OC)n1 | 3.2µM* | 3% | u | u | 0.95µM* | u
O=C(c1ccco1)N(Cc1cccs1)c1ccc(F)cc1 | x | x | x | x | -20% | x
CN(C(=O)c1cc(-c2ccc3c(c2)OCO3)on1)c1ccccc1 | x | 2.5µM* | 2.5µM* | u | 15µM* | 18µM*
COc1cccc2c1C(=O)c1c(O)c3c(c(O)c1C2=O)C[C@@](O)(C(C)=O)C[C@@H]3O[C@H]1C[C@H](N)[C@H](O)[C@H](C)O1 | -113% | -35% | -35% | 3.3µM* | u | -12%
O=C(Nc1cc(S(=O)(=O)N2CCOCC2)ccc1N1CCOCC1)c1ccc([N+](=O)[O-])s1 | x | x | x | 21µM* | x | -4%
FC(F)(F)COc1nc(OCC(F)(F)F)nc(N2CCN(c3ccccc3)CC2)n1 | -25% | -3% | 0% | 23µM* | 1% | -8%
Cc1cc(C)n(-c2ccc(C(=O)Nc3nc4ccccc4s3)cc2)n1 | 17% | 2.5µM* | u | u | 2.7µM* | u
COc1cccc(/C=N/NC(=O)CC(C)O)c1OC/C=C/c1ccccc1 (stereo not drawn) | x | -1% | -3% | -24% | -5% | -9%
CNC(=O)c1cc(Nc2nnc(C)c3ccccc23)ccc1OC | 22% | -2% | 0% | u | -24% | u
COc1cccc(C(=O)Nc2ccc(C)cc2)c1 | 11µM* | 1.4µM* | 1µM* | u | 6µM* | 1.8µM*
